Screening results as filed in PubChem.
The list is not random: actives were taken first. Their share in the collection is about 2.4%.
Pol beta inh – qHTS Assay for Inhibitors of DNA Polymerase Beta; P06746; Pol beta primer extension/strand displacement, fluorescence kinetic; Potency, µM (doses to about 114 µM), actives largely listed as inhibitors; 1.3% of 340,000 active
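Homogeneous kinetic assay of primer extension and strand displacement by 10 nM Pol beta, preincubated 15 min at room temperature with compound before 50 nM substrate (final) was added. Read at 0 and 10 min; four-parameter Hill fit.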
Pol kappa inh – qHTS for Inhibitors of Polymerase Kappa. Potency, µM (titrated, usually from 107 µM), usual class: inhibitors. purified Pol kappa, fluorescent DNA synthesis assay, 10 min. DNA polymerase kappa (Homo sapiens), Q9UBT6. 0.53% of 400,000 active. AID 588579, 2011
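10 nM Pol kappa was preincubated with compounds for 15 min at room temperature. Reaction started with 50 nM (final) substrate. Fluorescence read kinetically at 0 and 10 min.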
WRN helicase inh – qHTS for Inhibitors of WRN Helicase; Bifunctional 3'-5' exonuclease/ATP-dependent helicase WRN (Homo sapiens), Q14191; WRN helicase unwinding, fluorescent forked duplex, kinetic; Potency, µM (series often up to 114 µM), actives largely listed as inhibitors; 0.46% of 360,000 active; also: nearly all actives have a fitted effect of over 55% in size
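Screening of the MLSMR collection measured strand separation of a quenched forked DNA duplex (100 nM) by 20 nM WRN with 2 mM ATP, all final. Compounds were preincubated with enzyme 15 min at room temperature.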
Pol eta inh – qHTS for Inhibitors of Polymerase Eta; DNA polymerase eta (Homo sapiens), Q9Y253; recombinant Pol eta, fluorescent DNA replication assay; 1.2% of 390,000 active; Potency, µM (series often up to 114 µM), usual class: inhibitors
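Fluorescent replication assay: 50 nM final substrate added after a 15 min room-temperature compound preincubation with 10 nM enzyme. Signal taken at 0 min and again at 10 min.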
POLI inh – qHTS for Inhibitors of Polymerase Iota; DNA polymerase iota (Homo sapiens), Q9UNA4; Pol iota fluorescent replication assay, 10 min; Potency, µM (doses to about 115 µM), most hits filed as inhibitors; 1% of 390,000 active
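Fluorescent replication assay read twice, at 0 min and 10 min after adding 50 nM (final) substrate. Enzyme (10 nM) and compounds were first incubated 15 min at room temperature; enzyme-free buffer wells were negative controls.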
FEN1 inhibitor – qHTS Assay for the Inhibitors of Human Flap endonuclease 1 (FEN1); P39748; Recombinant FEN1 flap cleavage, fluorescence, 15 min; Potency, µM (series often up to 114 µM), actives largely listed as inhibitors; 0.35% of 390,000 active; AID 588795, 2011; also: nearly all actives have a fitted effect of over 65% in size
Target sequence (P39748 whole entry, looked up): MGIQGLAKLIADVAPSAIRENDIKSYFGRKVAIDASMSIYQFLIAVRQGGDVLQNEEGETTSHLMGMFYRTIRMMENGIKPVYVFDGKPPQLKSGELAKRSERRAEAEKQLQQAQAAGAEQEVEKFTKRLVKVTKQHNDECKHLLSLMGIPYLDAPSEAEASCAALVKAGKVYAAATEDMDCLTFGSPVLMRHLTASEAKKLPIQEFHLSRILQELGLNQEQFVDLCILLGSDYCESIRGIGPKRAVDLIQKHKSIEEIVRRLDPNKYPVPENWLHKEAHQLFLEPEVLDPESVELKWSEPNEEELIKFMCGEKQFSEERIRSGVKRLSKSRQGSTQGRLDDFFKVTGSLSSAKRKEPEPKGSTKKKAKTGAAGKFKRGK
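With each library titrated from low to high concentration, compounds met 10 nM FEN1 for 15 min at room temperature before 50 nM substrate was added; readings at 0 and 15 min fed four-parameter Hill curve fits.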
Of the large screens only hits and unclear results are named; the others gave an inactive call. Calls follow the shape of the dose curve; as a rule, active = well fitted curve in the direction sought with a large enough effect; inconclusive = small, poorly fitted or top-dose-only effect, or another doubt; inactive = no such curve, though single readings can be large; an effect the other way counts as inactive or inconclusive.

N#CC(C#N)=Cc1cc(O)c(O)c(O)c1	Pol kappa inh 3.2µM, Pol eta inh 2.2µM, POLI inh 9.5µM (no result: WRN helicase inh, FEN1 inhibitor)
COC(=O)c1ccc(N=C(c2ccccc2)c2c(O)n(C)c(=O)n(C)c2=O)cc1	POLI inh 32µM
O=c1[nH]c(=S)n(Cc2ccc(F)cc2)c(O)c1C=NCc1cccnc1	none
COC(=O)N1CCC2(CCCN(C)C2)CC1	none (no result: Pol beta inh, WRN helicase inh, Pol eta inh, POLI inh, FEN1 inhibitor)
COc1ccccc1C=C1C(=O)NC(=S)NC1=O	WRN helicase inh inconclusive (no result: Pol beta inh)
O=C(O)c1ccccc1SSc1ccccc1C(=O)O	Pol beta inh inconclusive, POLI inh inconclusive
CCOC(=O)c1c(C)n(Cc2ccccc2)c2ccc(O)cc12	FEN1 inhibitor inconclusive
CCOP(=O)(C#CC(C)(C)C)C(C)(O)c1ccccc1 (centres undefined)	none
O=C(O)c1cc[c]([Hg][Cl])cc1	Pol beta inh 14µM, POLI inh 1.8µM, FEN1 inhibitor 25µM
COC(=O)C1=C(c2ccc(F)cc2OCc2ccccc2)C[C@@H]2CC[C@H]1N2C(=O)NCc1cccc(OC)c1	none (no result: Pol beta inh)
NC(N)=N/N=C/c1cn(-c2ccccc2)nc1-c1cccs1	Pol beta inh 28µM
CCOC(=O)c1ccc(N=C(c2ccccc2)c2c(O)n(C)c(=O)n(C)c2=O)cc1	POLI inh inconclusive
COc1ccc(CC2C(=O)N(C)C(=O)N(C)C2=O)c(OC)c1	WRN helicase inh inconclusive, POLI inh inconclusive
COc1c2c(cc3c1OCO3)CCN(C)C2	none (no result: Pol beta inh)
COc1ccc(C(=O)O)cc1OC	none (no result: Pol beta inh)
N#C/C(=C\c1ccc(O)c(O)c1)C(N)=S	Pol kappa inh 0.13µM (no result: Pol beta inh, WRN helicase inh, Pol eta inh, POLI inh, FEN1 inhibitor)
N#CC(C#N)=Cc1ccc(O)cc1	none (no result: Pol beta inh, WRN helicase inh, Pol eta inh, POLI inh, FEN1 inhibitor)
CCOc1cc(C=C2C(=O)NC(=S)NC2=O)ccc1O	WRN helicase inh 50µM, POLI inh inconclusive (no result: Pol beta inh)
CCn1c(O)c(C=Nc2ccc(N3CCOCC3)cc2)c(=O)n(CC)c1=S	Pol beta inh 18µM
CC(/C=C(\C)Nc1ccccc1)=Nc1ccccc1	none
O=C(Cc1ccccc1)Oc1ccc(N2C(=O)CCC2=O)cc1	none
CCn1cc(C=C2C(=O)NC(=O)NC2=O)c2ccccc21	Pol beta inh inconclusive, POLI inh 20µM
COc1ccccc1N1C(=O)NC(=O)/C(=C\c2cnn(-c3ccccc3)c2)C1=O	Pol beta inh 25µM, WRN helicase inh inconclusive, Pol eta inh 40µM, POLI inh 18µM
COc1ccc(CNC(=O)c2ccc(C(C)C)cc2)cc1	none
C[CH2][Hg][S]c1ccccc1C(=O)O	POLI inh inconclusive, FEN1 inhibitor 22µM (no result: Pol beta inh)
NC(Cc1ccc(Oc2cc(I)c(O)c(I)c2)c(I)c1)C(=O)O (centres undefined)	Pol kappa inh 7.1µM (no result: Pol beta inh, WRN helicase inh, Pol eta inh, POLI inh, FEN1 inhibitor)
CCOC(=O)C1(c2ccccc2)CCN(CCc2ccc(NC(=O)CCC(=O)O)cc2)CC1	none (no result: Pol beta inh)
Cc1cc(C=C2C(=O)N(C)C(=S)N(C)C2=O)c(C)n1-c1ccncc1	Pol beta inh inconclusive, WRN helicase inh inconclusive, Pol eta inh 35µM, FEN1 inhibitor inconclusive
C=CCN1C(=O)NC(=O)/C(=C/c2cc3c4c(c2)CCCN4CCC3)C1=O	Pol beta inh inconclusive, Pol kappa inh inconclusive, Pol eta inh 45µM, POLI inh 20µM
COC(C(=O)C(O)C(C)O)C1Cc2cc3cc(OC4CC(OC5CC(O)C(OC)C(C)O5)C(OC(C)=O)C(C)O4)c(C)c(O)c3c(O)c2C(=O)C1OC1CC(OC2CC(OC3CC(C)(O)C(OC(C)=O)C(C)O3)C(O)C(C)O2)C(O)C(C)O1 (centres undefined)	Pol kappa inh 21µM (no result: Pol beta inh, WRN helicase inh, Pol eta inh, POLI inh, FEN1 inhibitor)
CN1C(=O)NC(=O)[C@]2(Cc3ccccc3N3CCN(c4ccccc4)CC32)C1=O (some centres undefined)	POLI inh inconclusive
COc1ccc(CNC(=O)C2CCN(c3nc(OC)nc(OC)n3)CC2)cc1	POLI inh 89µM
CN(N=O)c1ccc(O)c(O)c1	Pol beta inh 0.63µM, Pol kappa inh 2.4µM, Pol eta inh 0.89µM, POLI inh 0.79µM (no result: WRN helicase inh, FEN1 inhibitor)
COc1ccc(/C=C/C=C2C(=O)NC(=S)NC2=O)cc1	WRN helicase inh 45µM, Pol eta inh 25µM, POLI inh inconclusive, FEN1 inhibitor inconclusive (no result: Pol beta inh)
CC(C)C[C@H](NC(=O)[C@H](Cc1ccccc1)NC(=O)CNC(=O)[C@H](C)NC(=O)[C@@H](N)Cc1ccc(O)cc1)C(=O)O	none (no result: Pol beta inh, WRN helicase inh, Pol eta inh, POLI inh, FEN1 inhibitor)
Cc1cc(C)cc(N2C(=O)/C(=C\c3ccc(N4CCN(C)CC4)o3)C(=O)NC2=S)c1	POLI inh 32µM, FEN1 inhibitor inconclusive
C=CCOc1ccc(CC2C(=O)N(C)C(=O)N(C)C2=O)cc1	Pol beta inh inconclusive, Pol eta inh 16µM, POLI inh inconclusive
CNCC[C@@H](Oc1ccc(C(F)(F)F)cc1)c1ccccc1	none
COc1ccc(OC(=O)N(C)C[C@@H]2OCc3cnnn3CCCC(=O)N([C@@H](C)CO)C[C@@H]2C)cc1	none (no result: Pol beta inh, Pol kappa inh, POLI inh, FEN1 inhibitor)
Cc1ccc(/C=C2/C(=O)NC(=O)N(CCc3ccc(F)cc3)C2=O)o1	WRN helicase inh 50µM, Pol eta inh inconclusive, POLI inh inconclusive
O=C1NC(=O)[C@]2(Cc3ccccc3N3CCN(c4ccccc4)CC32)C(=O)N1Cc1ccccc1 (some centres undefined)	Pol eta inh 20µM, POLI inh inconclusive
O=Cc1ccc(O)c(O)c1	POLI inh inconclusive
COc1ccc(C=C2C(=O)NC(=S)NC2=O)cc1OC	WRN helicase inh 45µM, POLI inh inconclusive (no result: Pol beta inh)
